Molecules are shown by their SMILES. Among all 2,300 compounds or so, about 550 (24%) were called active. The rule behind the calls is not given here. The list is a sample of the results. Entries with a potency or affinity are not part of this list.

The assay is described as follows: Vero E6 cell cytotoxicity, dose response, cytotoxicity control for non-replicating M. tuberculosis project, secondary assay (AID 492998). To be noted: series mostly up to 20 µM.
Regarding `O=C(COc1ccc2c(c1)CCC2)Nc1ccccn1`, the outcome was inactive.
For `O=C1NC(=O)N(Cc2ccco2)C(=O)/C1=C\c1cccn1CCOc1ccc(Cl)cc1`, the call was inactive.
To `O=C1NC(=O)N(Cc2ccc(F)cc2)C(=O)/C1=C\c1ccc([N+](=O)[O-])s1` belongs “inactive”; to `OC(CNCCc1ccc(C(F)(F)F)cc1)COc1cccc2ccccc12` (stereo unspecified), “inactive”.
The entry for `O=C(COC(=O)c1cc(Cl)ccc1O)c1ccc2c(c1)OCO2` is “inactive”; for `O=C1CC(Sc2ncccn2)C(=O)N1c1ccccc1C(F)(F)F` (stereo unspecified) it is “inactive”.
The entry for `CCOC(=O)c1c(NC(=O)C2COc3ccccc3O2)sc2c1CC(C)(C)NC2(C)C` (stereo unspecified) is “inactive”; for `CCOC(=O)CCS(=O)(=O)c1nc(-c2ccccc2)cc(C(F)(F)F)n1` it is “inactive”; for `CCOc1ccc2ccccc2c1/C=N/NC(=O)c1ccncc1` it is “inactive”.
As for `COc1ccc(NC(=O)Nc2ccc(O)c3ccccc23)cc1`, the call was inactive.
For `Cc1ccc(S(=O)(=O)/N=C(\CCl)N2CCOCC2)cc1`, the result was inactive.
The entry for `Cc1cc(CN(C)C)c(O)c(C2(C)CCCCC2)c1` is “inactive”; for `CCCCNC(=O)N1CCc2ccccc2C1` it is “inactive”.
To `CCOc1ccccc1OC(=O)c1cc2ccccc2oc1=O` belongs “inactive”; to `Cc1ccc(NC(=O)C2CC2c2ccccc2)cc1` (stereo unspecified), “inactive”.
Turning to `CN(/N=C/c1ccc([N+](=O)[O-])o1)c1ccccc1`, the compound was called inactive.
To `O=c1oc(-c2ccccc2[N+](=O)[O-])nc2ccccc12` belongs “inactive”; to `COc1ccc(OC)c(N2C(=O)NC(=O)/C(=C/c3ccc([N+](=O)[O-])s3)C2=O)c1`, “inactive”; to `CCC(=O)N1CCN(c2cc3c(cc2F)c(=O)c(C(=O)O)cn3CC)CC1`, “inactive”.
For the compound `O=C(COC(=O)c1ccccn1)Nc1cccc(Cl)c1Cl`, the compound was classed as inactive.
To `CCOC(=O)C1CCCN(Cc2nc(Cc3ccccc3Cl)no2)C1` (stereo unspecified) belongs “inactive”; to `Cc1cc(Br)ccc1OCCCCN1CCC(C)CC1`, “inactive”; to `CCCCCOc1ccc(CSC2=NCCN2)cc1[N+](=O)[O-]`, “inactive”.
Take `CCc1ccc(C(C)NC(=O)C2CCCO2)cc1` (stereo unspecified): the compound was called inactive.
To `COc1cccc(NC(=O)c2ccc(Cn3cc([N+](=O)[O-])cn3)o2)c1` belongs “inactive”.
For the compound `CCS(=O)(=O)c1ncc(Cl)c(C(=O)Nc2ccc(S(=O)(=O)N3CCC(C)CC3)cc2)n1`, the compound was classed as inactive.
The entry for `Cc1ccc(-c2ccc(/C=N/NC(=O)CN3CCOCC3)o2)cc1[N+](=O)[O-]` is “inactive”; for `O=C(Nc1ccc(S(=O)(=O)N2CCOCC2)cc1)c1ccc([N+](=O)[O-])s1` it is “inactive”; for `CC1CCN(S(=O)(=O)c2cccc(C(=O)Oc3ccc([N+](=O)[O-])cc3)c2)CC1` it is “inactive”.
Consider `CCN1CCN(Cc2cc(C(C)(C)C)c(O)c(C(C)(C)C)c2)CC1`, for which the compound was called inactive.
Consider `O=C(N/N=C/c1ccc(OC(=O)c2cccs2)cc1)c1ccccn1`, for which the compound was classed as inactive.
`COc1cc(C2C3=C(CC(C)(C)CC3=O)OC(N)=C2[N+](=O)[O-])ccc1O` (stereo unspecified): the compound was classed as inactive.
The entry for `CC(C)CCNCC(O)CON=C1c2ccccc2-c2ccccc21` (stereo unspecified) is “inactive”; for `O=C(O)c1ccc(NS(=O)(=O)/C=C/c2ccccc2)cc1O` it is “inactive”; for `CCOC(=O)N/N=C\c1ccc([N+](=O)[O-])s1` it is “inactive”.
The entry for `CCCOC(=O)c1ccc(NC(=O)Cc2cccs2)cc1` is “inactive”; for `CCOc1ccc(NC(=O)CCC(=O)N/N=C/c2ccc([N+](=O)[O-])s2)cc1` it is “inactive”.
In the case of `O=C(NNc1ccc([N+](=O)[O-])cc1)c1ccccc1Cl`, the compound was classed as inactive.
Turning to `O=C(N/N=C/c1ccc(Br)s1)c1ccccc1[N+](=O)[O-]`, the outcome was inactive.
To `Cc1cccc(NCc2ccc([N+](=O)[O-])s2)c1` belongs “inactive”; to `Cc1ccc(C2=N/C(=C\c3cccnc3)C(=O)O2)cc1`, “inactive”; to `CCOC(=O)c1cc(COc2cc(Cl)cc(Cl)c2)on1`, “inactive”.
To `O=C(c1cc2ccccc2o1)c1nc2c(n1O)CCCCC2` belongs “inactive”.
On to `Nc1cccn2c(-c3ccc(Cl)cc3)cnc12`, for which the compound was called inactive.
Regarding `CC1(C(=O)OCC(=O)Nc2nnc(-c3ccccc3)o2)CC1(Cl)Cl` (stereo unspecified), the result was inactive.
The entry for `CCOC(=O)C1CCCc2c1[nH]c1c(C(N)=O)cccc21` (stereo unspecified) is “inactive”.
The entry for `Cc1ccc(Oc2c(C(N)=O)cc([N+](=O)[O-])cc2[N+](=O)[O-])cc1` is “inactive”; for `COc1cc(/C=C/c2ccc3c([N+](=O)[O-])cccc3n2)ccc1OCC(=O)O` it is “inactive”.
To `CCC1CCc2sc(C(=O)NNC(=O)c3ccncc3)cc2C1` (stereo unspecified) belongs “inactive”; to `CN(CCS(=O)(=O)c1ccc(Cl)cc1)Cc1cccnc1`, “inactive”; to `CC(=O)c1ccc(NC(=O)c2cc(CC(C)C)on2)cc1`, “inactive”.
Regarding `CC(C)(C)Nc1nc(NC(C)(C)C)nc(-n2ccnc2)n1`, the compound was classed as inactive.
For `O=C(NC(=S)Nc1ccc(F)cc1)C1CCCCC1`, the compound was classed as inactive.
To `COC(=O)COc1cccc(NC(=O)c2ccc(Cl)cc2)c1` belongs “inactive”; to `O=C(NNC(=O)c1ncc(Cl)c(Cl)c1Cl)c1ccc(F)cc1`, “inactive”; to `CC(C)c1ccc(OCC(=O)NNC(=O)c2cnccn2)cc1`, “inactive”.
To `Cc1cc(Br)ccc1OCC(=O)NNC(=O)C(=O)Nc1ccccc1` belongs “inactive”; to `Cc1cc(NC(=O)COc2ccccc2)ccc1Cl`, “inactive”; to `O=C(Oc1cccnc1)c1ccc(Cl)c(Cl)c1`, “inactive”.
On to `CCc1ccc(NC(=O)C(=O)NNC(=O)COc2cccc(OC)c2)cc1`, for which the call was inactive.
The entry for `CCc1ccc(OCC(=O)Nc2ccncc2)c(Br)c1` is “inactive”.
To `Cc1cc(OCC(=O)Nc2ccncc2)ccc1Br` belongs “inactive”.
Consider `Cc1cc2cc(CNC(=O)C3CCCC3)ccc2n1C`, for which the outcome was inactive.
The entry for `O=C(CCC1CCCCC1)NCc1ccc(F)cc1` is “inactive”.
To `Clc1ccc(SCCCCN2CCNCC2)cc1` belongs “inactive”; to `O=C(NCC1CCCCC1)c1ccc([N+](=O)[O-])cc1`, “inactive”.
Turning to `CCCCOC(=O)c1ccc(NC(=O)c2nn(C)cc2Br)cc1`, the call was inactive.
For the compound `O=C(NCCSc1ccccc1)c1ccc(Br)cc1`, the call was inactive.
To `Cc1ccc2cc(/C=N/NC(=O)[C@H](C)NC(=O)OC(C)(C)C)c(Cl)nc2c1` belongs “inactive”.
To `CN1CC(=O)NC1=NC(=O)C12CC3CC(CC(C3)C1)C2` belongs “inactive”; to `Cc1cc(Br)ccc1OCCCCN1CCCCC1`, “inactive”.
To `CCOC(=O)c1csc(NC(=O)COc2ccc(Cl)cc2Cl)n1` belongs “inactive”; to `CCOc1ccc(Cn2c(=O)oc3ccccc32)cc1`, “inactive”; to `CC1C/C(=N/N2C(=O)CSC2=S)CC(C)(C)C1` (stereo unspecified), “inactive”.
On to `C/C(=N/NC(=O)c1ccncc1)C1=C(O)CC(C)(C)CC1=O`, for which the outcome was inactive.
To `CC1=C(/C=C/C(C)=N\NC(=O)c2ccncc2)C(C)(C)CCC1` belongs “inactive”; to `C=CCNCC(=O)N1N=C(c2ccc3ccccc3c2)CC1c1ccc(OC)cc1` (stereo unspecified), “inactive”.
The entry for `CCn1ccc(C(=O)Nc2cccc(Cl)c2)n1` is “inactive”; for `CCn1nnc(NC(=O)c2sc3ccccc3c2Cl)n1` it is “inactive”.
To `CCCc1cc(C(=O)Nc2cccc(C(C)=O)c2)no1` belongs “inactive”.
Turning to `CC(C)(C)c1ccc(OCCC(=O)OCC(=O)NC2CCCCC2)cc1`, the compound was classed as inactive.
To `COC(=O)CCC(=O)Nc1sc(Cc2ccccc2)c(C)c1C(N)=O` belongs “inactive”; to `COc1ccc(C(CNC(=O)c2cccc(NS(=O)(=O)c3ccc(C)c(F)c3)c2)N2CCCC2)cc1` (stereo unspecified), “inactive”; to `COC(=O)c1ccccc1Sc1ncnc2onc(C)c12`, “inactive”.
The entry for `Cc1noc2ncnc(Sc3ccc(Br)cc3)c12` is “inactive”; for `CCOC(=O)CNc1ccc(C(=O)OCC)cc1[N+](=O)[O-]` it is “inactive”.
The entry for `CC(C)c1ccc(N2C(=O)NC(=O)/C(=C/C=C/c3ccco3)C2=O)cc1` is “inactive”.
For `Brc1ccc(CSc2nnc(-c3ccco3)o2)cc1`, the result was inactive.
To `CCCc1ccc(OCc2ccc(C(=O)N/N=C/c3cccnc3)o2)cc1` belongs “inactive”.
The entry for `CN1C(=O)NC(=O)/C(=C/c2ccc([N+](=O)[O-])s2)C1=O` is “inactive”; for `NC(=O)c1ccc(N=Cc2ccc([N+](=O)[O-])s2)cc1` it is “inactive”.
As to `Cc1cc(C)n(CC(=O)N/N=C/c2ccc([N+](=O)[O-])s2)n1`, the result was inactive.
To `O=c1oc(/C=C/c2ccc([N+](=O)[O-])s2)nc2ccccc12` belongs “inactive”.
To `NNC(=O)CNC(=O)C12CC3CC(CC(C3)C1)C2` belongs “inactive”.
To `COc1ccccc1C1=NOC(COC(=O)c2ccc([N+](=O)[O-])cc2)C1` (stereo unspecified) belongs “inactive”; to `COCCNC(=O)c1cc2cc(Cl)cc(Cl)c2oc1=O`, “inactive”.
`Cc1cccc(OC(=O)c2sc3ncn(C)c(=O)c3c2C)c1`: the result was inactive.
Take `CCn1c2ccccc2c2cc(CNCc3ccc(OC)cc3OC)ccc21`: the compound was classed as inactive.
On to `O=C(COc1ccc(Cl)cc1)OCC(=O)N1CCCc2ccccc21`, for which the compound was classed as inactive.
To `CC(C)(C)/C(O)=C/c1nc2ccccc2oc1=O` belongs “inactive”.
Turning to `COc1ccc(NC(=O)c2cnc(SC)nc2)cc1`, the outcome was inactive.
The entry for `COc1ccc(NC(=O)CO/N=C2/CCCc3nonc32)c(OC)c1` is “inactive”.
To `CCOC(=O)N1CCC(N2CCCC(C(=O)c3ccc4cc(OC)ccc4c3)C2)CC1` (stereo unspecified) belongs “inactive”.
The entry for `COc1ccc(C(=O)COC(=O)c2ccc(Cl)nc2)c(OC)c1` is “inactive”; for `O=C(COC(=O)CC1CCCC1)Nc1ccc(OC(F)F)cc1` it is “inactive”.
Consider `Cc1cc(C)cc(OC(=O)c2cccnc2)c1`, for which the outcome was inactive.
The entry for `CCCCOC(=O)c1ccc(OC(=O)c2cccnc2)cc1` is “inactive”; for `CCc1cccc(OCCCn2ccnc2)c1` it is “inactive”; for `CN1/C(=C\C(=O)COC(=O)C2COc3ccccc3O2)C(C)(C)c2ccccc21` (stereo unspecified) it is “inactive”.
To `CN1/C(=C\C(=O)COC(=O)c2ccc([N+](=O)[O-])o2)C(C)(C)c2ccccc21` belongs “inactive”; to `C=CC(=O)Oc1ccc(N2Cc3ccccc3C2=O)cc1`, “inactive”; to `CC1=NN(C(=O)CCCc2ccccc2)C(O)(C(F)(F)F)C1` (stereo unspecified), “inactive”.
The entry for `Cc1ccc(/C(O)=C/c2nc3ccccc3oc2=O)cc1` is “inactive”; for `COc1ccc(OCCCC(=O)Nc2ccc(N3CCOCC3)cc2)cc1` it is “inactive”; for `CN(CC(=O)Nc1ccc(Cl)cc1)C1CCCCC1` it is “inactive”.
`CCOCCOC(=O)c1ccc(NC(=O)C2COc3ccccc3O2)cc1` (stereo unspecified): the compound was classed as inactive.

(Values after PubChem BioAssay AID492998 (Southern Research Specialized Biocontainment Screening …, 2010).)
